Results from PubChem BioAssay (NCATS).
Inconclusive results are not listed. Where a call stands in place of a potency, no number is given. Calls of active or inactive are those of the source. The call rests on the fitted dose curve; in most records, active means well fitted inhibition curve with a large enough effect; inconclusive means small, poorly fitted or top-dose-only effect; inactive means flat fitted curve, though single readings scatter.

Experiment: High Content Imaging Cell-Based qHTS for Inhibitors of the mTORC1 Signaling Pathway in MEF (Tsc2-/-, p53-/-) Cells (AID 2666);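 further: percent of cells scored positive for phospho-rpS6 Ser235/236 immunostaining by imaging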
Conditions: series mostly up to 38.3 µM
Description: NIH Molecular Libraries Probe Production Centers Network [MLPCN]
NIH Chemical Genomics Center [NCGC]
Assay Submitter (PI): Blenis, John; Hoffman, Greg; Harvard University
NCGC Assay Overview: Thee mammalian target of rapamycin (mTOR) is an intracellular serine/threonine kinase Aberrant regulation of mTOR signaling plays a causative role in a number of human diseases, including cancer, benign tumors such as lymphangioleiomyomatosis (LAM) and Tuberous Sclerosis Complex (TSC), and metabolic diseases such as diabetes and obesity. This project aims to identify inhibitors of ribosomal protein S6 (rpS6) phosphorylation. The phosphorylation of rpS6 is a key event downstream of mTOR activation. The assay uses a phospho-specific antibody of phospho-rpS6 to detect inhibitors of mTOR activation. Mutations in the Tsc1 and Tsc2 genes are the underlying genetic lesions responsible for TSC, causing constitutive activation of the mTORC1 pathway and leading to profound effects on cell metabolism. Aberrant metabolism in cancer has recently received significant attention as a target to develop therapeutic agents in the treatment of cancer1. As Tsc2-/- cells have lost the ability to respond to energy and growth factor deprivation, these cells are unable to properly down regulate cellular biosynthetic processes in response to metabolic stress, and are thus extremely sensitive to glucose deprivation-induced death.2 A central goal of this project is to explore the unique cell survival and metabolic properties of cells with Tsc1 or Tsc2 by screening for compounds that selectively target the Tsc2-/- MEFs by screening both Tsc2-/- and WT MEF cell lines. We hope to better understand these aspects of TSC physiology in order to exploit them for therapeutic benefit.
NCGC IN Cell Assay Protocol:
For quantitative high throughput analysis of mTORC1 signaling, we developed a cell-based assay for immuno-fluorescence based detection of rpS6 phosphorylation on the Acumen Explorer that will be used a platform for the primary small molecule screen. Mouse embryonic fibroblasts (MEFs) are cultured in 1536-well plates using DMEM + 10% FBS. Twenty-four hrs after plating, test compounds (solubilized in DMSO) are delivered and incubated with the cells for 24 hrs at 37 degree Celsius. Following the incubation, media with compound is aspirated and the cells are fixed in 4% paraformaldehyde (PFA) containing PBS + 0.2% TX-100. Next, PFA is aspirated, cells are washed two times with PBS plus 0.2% TX-100 and the cells are blocked for 1 hr at room temperature (blocking buffer: LiCOR Blocking Buffer plus 0.2% TX-100). This is followed by aspiration and staining with Alexa-488 conjugated-phospho-rpS6 Ser235/236 antibody for 2 hours at room temperature (Cell Signaling Technology # 4803, 1:50 dilution in blocking buffer). Cells are washed two times with PBS plus 0.2% TX-100, and stained with 10 uM propidium iodide (PI) for 20-25 minutes for cell number measurement (1:500 dilution of Hoescht staining is also added for IN Cell imaging). Active wells which are selected (based on Acumen results) are imaged on the IN Cell 1000 (GE Healthcare) using the D360/40X and HQ480/40X excitation filters for the Hoechst and Alexa-488 cytoplasmic stains, respectively. The fluorescence emission filters used were HQ460/40M and HQ535/50M for the Hoechst and Alexa-488 cytoplasmic stains, respectively. The normalized phospho-S6 staining is calculated as the ratio of […] for the single concentration rapamycin control ([…] nM) and DMSO columns. […] Inhibition of the pathway is defined based on the normalized phospho-S6 intensity in rapamycin treated cells. Each treatment is reported as the % positive cells in the well, where thresholds are defined by selecting wells with the highest and lowest signal and differentiating between the % non-active and % active populations. […]
Potency means the concentration at half of the fitted maximal effect.

| SMILES | Potency |
| --- | --- |
| C[C@H](O)C(=O)C1=Nc2c(nc(N)[nH]c2=O)NC1 | inactive |
| O=c1[nH]c2ccccc2c2ccccc12 | inactive |
| CN[C@H](CC(=O)O)C(=O)O | inactive |
| O=C(O)c1ccccc1Nc1cccc(OCc2ccc3ccccc3n2)c1 | inactive |
| C=CCN1CCc2c(cc(O)c(O)c2Cl)C(c2ccccc2)C1 (stereo not given) | inactive |
| c1ccc(C(NCCNC(c2ccccc2)c2ccccc2)c2ccccc2)cc1 | inactive |
| CCCn1c(=O)c(C)cn2nc(N)nc12 | inactive |
| Cc1cc2c(cc1Cl)N(C(=O)Nc1ccnc3ccccc13)CC2 | inactive |
| COc1cc(CC(=O)O)ccc1O | inactive |
| COc1cc(/C=C(\C#N)C(=O)Nc2nnc(C(F)(F)F)s2)ccc1OCc1ccc(C(F)(F)F)cc1C(F)(F)F | inactive |
| CC(=O)C(C)=O | inactive |
| NCCC1CCCC(CCN)N1 (stereo not given) | inactive |
| Nc1ccc(CCNc2ncnc3c2ncn3C2OC(CO)C(O)C2O)cc1 (stereo not given) | inactive |
| Cc1nc(N=Nc2ccc(S(=O)(=O)O)cc2S(=O)(=O)O)c(COP(=O)(O)O)c(C=O)c1O | inactive |
| NC(C(=O)N[C@@H]1C(=O)N2C(C(=O)O)=C(Cl)CS[C@H]12)c1ccccc1 (stereo not given in full) | inactive |
| NC(=Nc1ccccc1)NC(=O)c1nc(Cl)c(N)nc1N | inactive |
| Clc1nccc2c1ccc1ccccc12 | inactive |
| COc1cc(CNC(=O)CCCCCCC(C)C)ccc1O | inactive |
| CCCCCCCCCC(=O)NC(CN1CCOCC1)[C@H](O)c1ccccc1 (stereo not given in full) | inactive |
| OC1(c2ccc(Cl)cc2)CCN(Cc2c[nH]c3ccccc23)CC1 | inactive |

| SMILES | Potency |
| --- | --- |
| NC(N)=N[C@@H](CCC(=O)O)C(=O)O | inactive |
| CN(CC[C@@H](Oc1ccc(C(F)(F)F)cc1)c1ccccc1)CC(=O)O | inactive |
| NC1C=CC=C(C(=O)O)C1 (stereo not given) | inactive |
| c1ccc(C(NCc2cccnc2)(c2ccccc2)c2ccccc2)cc1 | inactive |
| Cc1cccc(C)c1OCC(N)C(C)C (stereo not given) | inactive |
| COc1cc(/C=C(\C#N)C(=O)c2ccc(O)c(O)c2)cc(I)c1O | inactive |
| C=CC[C@H](N)C(=O)O | inactive |
| c1ccc2c(c1)CC(N1CCN(c3cccc4c3OCCO4)CC1)C2 | inactive |
| CC(C)C[C@H](NC(=O)[C@H](O)[C@H](N)Cc1ccccc1)C(=O)O | inactive |
| O=C(O)C1=CC(=C(c2ccc(O)c(C(=O)O)c2)c2ccc(O)c(C(=O)O)c2)C=CC1=O | inactive |
| NC(=O)CC[C@H](N)C(=O)O | inactive |
| CC(O)C(O)[C@H]1CNc2nc(N)[nH]c(=O)c2N1 (stereo not given in full) | inactive |
| Cc1nc2c(OCc3ccccc3)cccn2c1CC#N | inactive |
| COc1ccc(NC(=O)c2ccc(-c3ccc(-c4noc(C)n4)cc3C)cc2)cc1N1CCN(C)CC1 | 16.5 µM (active) |
| C=C1C[C@@]23CC[C@H]4[C@@](C)(CCC[C@@]4(C)C(=O)O)[C@@H]2CC[C@]1(O)C3 | inactive |
| CC(C)(C)NCC(O)COc1cccc2[nH]c(=O)[nH]c12 (stereo not given) | inactive |
| N#Cc1cc2nc(O)c(O)nc2cc1[N+](=O)[O-] | inactive |
| O=c1ccc2c(OCCCCc3ccccc3)c3ccoc3cc2o1 | inactive |
| C=CCn1c(=O)c2c(nc(-c3ccc(S(=O)(=O)O)cc3)n2C)n(C)c1=O | inactive |
| OC[C@H]1NC[C@@H](O)[C@@H]1O | inactive |
